Results on 22 molecules are retold here after PubChem BioAssay AID602376 (Johns Hopkins Ion Channel Center, 2012).

Results with a measured potency or affinity are listed apart. Results filed as inconclusive are left out. The source made the active and inactive calls.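 The calls were made as follows: active = raises choline transporter activity at one or more tested doses and gives a fitted dose-response curve; inconclusive = no clear call, values can overlap the other calls; inactive = no choline transporter activation at any dose, or no curve.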

The target in the experiment is High affinity choline transporter 1 (Homo sapiens) (UniProt Q9GZV3). The experiment can be described thus: CHT activators, dose response, cell-based, 10-point CRC, membrane potential dye (AID 602376). The following applies: HEK293-CHT, choline-induced membrane potential dye, cells express CHT LV-AA mutant; series mostly up to 67 µM.
High affinity choline transporter 1 (Homo sapiens), sequence (Q9GZV3 whole entry, looked up): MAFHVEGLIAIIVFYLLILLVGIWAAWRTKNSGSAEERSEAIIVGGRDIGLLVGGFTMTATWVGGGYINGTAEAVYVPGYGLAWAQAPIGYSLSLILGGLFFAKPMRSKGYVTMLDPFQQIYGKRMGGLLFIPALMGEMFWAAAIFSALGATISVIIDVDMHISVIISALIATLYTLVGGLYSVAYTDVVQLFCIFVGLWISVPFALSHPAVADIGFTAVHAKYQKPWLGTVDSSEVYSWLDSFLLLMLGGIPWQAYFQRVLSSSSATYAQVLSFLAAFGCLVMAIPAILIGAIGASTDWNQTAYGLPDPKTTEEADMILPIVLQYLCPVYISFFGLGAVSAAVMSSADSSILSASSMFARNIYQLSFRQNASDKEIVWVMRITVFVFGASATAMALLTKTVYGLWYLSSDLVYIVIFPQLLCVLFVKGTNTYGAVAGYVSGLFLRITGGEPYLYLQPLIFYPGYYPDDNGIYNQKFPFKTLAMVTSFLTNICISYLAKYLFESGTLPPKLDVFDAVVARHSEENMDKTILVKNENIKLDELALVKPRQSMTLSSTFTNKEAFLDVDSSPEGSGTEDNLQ
Consider `CCOc1cc(-c2sc(Nc3cc(C)ccc3OC)n[n+]2-c2ccccc2)ccc1OC`, for which the molecule was classed as inactive.
The result for `CC(=O)N1CCN(c2ccccc2NC(=O)COc2cc(C)ccc2C(C)C)CC1` reads “inactive”.
To `COc1ccc(NC(=O)C(c2ccccc2)N2CCN(c3ccccn3)CC2)cc1Cl` (configuration not stated) belongs “inactive”.
As to `N#Cc1c(N)oc(-c2ccco2)c1-c1ccco1`, the molecule was called inactive.
To `Cc1cccc2nc(-c3cccnc3)c(NCCC(C)C)n12` belongs “inactive”; to `COc1ccc(-c2c(-c3cc(OC)c(OC)c(OC)c3)noc2C)cn1`, “inactive”.
To `CCOC(=O)c1c(NC(=O)CSc2nc3ccccc3o2)sc(C(C)=O)c1C` belongs “inactive”; to `CCCCn1c(=N)n(CC(O)COc2ccccc2)c2ccccc21` (configuration not stated), “inactive”; to `COC(=O)c1ccccc1NC(=O)CN1CCN(C23CC4CC(CC(C4)C2)C3)CC1`, “inactive”.
The result for `CCC(C)(C)C1CCc2nc3ccccc3c(C(=O)OC(C)C(=O)Nc3c(C)n(C)n(-c4ccccc4)c3=O)c2C1` (configuration not stated) reads “inactive”; that for `COc1ccc(CN2CCC(N(CCc3ccccc3)Cc3ccccc3)CC2)c(OC)c1`, “inactive”.
Take `O=C(NCC(c1ccco1)N1CCc2ccccc2C1)c1cccc(F)c1` (configuration not stated): the molecule was classed as inactive.
The result for `N=c1c2c(n(Cc3ccc(Cl)c(Cl)c3)c3c1CCC3)CCCC2` reads “inactive”.
To `CN(Cc1ccc(F)cc1)C(=O)C(c1ccccc1)c1ccccc1` belongs “inactive”; to `CCC(C)c1ccccc1N1CC(C(=O)Nc2ccccc2N2CCCC2)CC1=O` (configuration not stated), “inactive”.
The result for `COc1ccc(C(C)=O)cc1CSc1nc2ccccc2c(=O)n1-c1ccccc1C` reads “inactive”; that for `CCc1cc2c(N3CCN(c4ccccc4)CC3)ncnc2s1`, “inactive”; that for `C=C1CCN(Cc2ccccc2)S(=O)(=O)c2ccccc21`, “inactive”.
Consider `Cn1c(=O)c2c(nc(CN3CCN(c4cccc(Cl)c4)CC3)n2CCc2ccccc2)n(C)c1=O`, for which the outcome was inactive.
In the case of `CC(Sc1ccc(Cl)cc1)C(=O)Nc1ccccc1-c1ccccc1` (configuration not stated), the outcome was inactive.
To `CCn1cc(C(=O)OCC(=O)OC2CC(C)CCC2C(C)C)c(=O)c2ccc(C)nc21` (configuration not stated) belongs “inactive”; to `CCOC(=O)C1(CC2CC2)CCN(Cc2cn[nH]c2-c2cccc(F)c2)CC1`, “inactive”.
